What follows are sequences tested against CYP20A1 (assay: pooled miR-30 sensor sort-seq; sequence = guide strand). Details: shRNA.
Note: reference of the scale not given here.

Row | Sequence | sensor-assay potency score (higher = more potent)
1 | ATACTTTGTTTCAATAACCTGT | -0.318
2 | TTTTGAACTTCTTCAGAGGTGG | 0.0133
3 | ATGCTGACAATATCTGAGCTGC | -0.739
4 | TTATCTAATAATTCTTCTGAAA | -1.37
5 | TATCATACTGTCTTCTAGGATC | -0.814
6 | TTCTTCTGAAAGCTTTAGGAGG | -0.987
7 | TTTGCAGTTATTATGCAACTGG | -0.736
8 | TTCATCATCAAACCGATCTGGA | -0.00182
9 | TCCTTCAATATCTTGAAGCTGG | -0.788
10 | TTTATCTAATAATTCTTCTGAA | -0.378
11 | TAAATCGGTCAATTTTTCCTTC | 0.481
12 | TACACTAAGAAGTACTGTGGTC | -0.206

What follows are sequences tested against CYP2E1 in the same assay as above. Details: shRNA.

Row | Sequence | sensor-assay potency score (higher = more potent)
13 | TTGGTTGTCATACAAAACAGAG | -1.2
14 | TTGTAGTCAAAATGCTTGCGGA | -0.87
15 | TTGGGGATGAGGTATCCTCTGA | -0.671
16 | TTGATGGTGCTCCTTCACCCTT | -1.19
17 | AAGTAGTGTAGAAAGCTGGGAA | 0.682
18 | TAGAAACTTCTCATCATTGTAG | 1.11

From the OligoGym collection
